From PubChem BioAssay
Sampled rows, rich in hits. Any-hit rate of the full collection: about 11%.
USP28 inh – inhibitors of human USP28 deubiquitinase | inhibition, % at 25 µM | 47,000 tested, 3% active | purified USP28, Ub-rhodamine cleavage fluorescence, 30 min
USP17 inh – human USP17-like deubiquitinase inhibition; AID 1645855; purified USP17, Ub-rhodamine cleavage fluorescence, 3 h; inhibition, % at 50 µM; 47,000 tested, 6.5% active
Target sequence (A8MUK1 whole entry, looked up): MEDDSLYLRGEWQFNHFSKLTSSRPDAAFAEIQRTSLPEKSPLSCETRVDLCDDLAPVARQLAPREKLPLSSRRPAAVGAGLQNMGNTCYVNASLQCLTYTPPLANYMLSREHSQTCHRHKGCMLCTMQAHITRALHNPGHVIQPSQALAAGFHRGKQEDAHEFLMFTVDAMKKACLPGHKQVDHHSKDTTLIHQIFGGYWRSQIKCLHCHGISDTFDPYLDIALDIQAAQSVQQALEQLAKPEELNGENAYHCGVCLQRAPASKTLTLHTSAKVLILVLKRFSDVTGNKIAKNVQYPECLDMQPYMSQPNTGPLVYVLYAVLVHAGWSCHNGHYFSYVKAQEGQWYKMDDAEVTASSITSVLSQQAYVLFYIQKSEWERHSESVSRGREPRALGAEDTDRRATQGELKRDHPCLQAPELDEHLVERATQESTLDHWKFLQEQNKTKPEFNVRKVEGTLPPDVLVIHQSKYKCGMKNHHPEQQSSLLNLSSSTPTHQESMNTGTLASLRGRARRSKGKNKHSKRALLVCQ
OTUD3 inh – inhibitors of human OTUD3 deubiquitinase | Q5T2D3 | purified OTUD3, Ub-rhodamine fluorescence, 2 h | inhibition, % at 25 µM | 47,000 tested, 0.7% active | AID 1645858
USP30 inh – inhibitors of human USP30 deubiquitinase; Q70CQ3; purified USP30, Ub-rhodamine cleavage fluorescence; inhibition, % at 25 µM; 47,000 tested, 5.3% active
* = called active by the depositor; i = inactive; nt = no result given. Cut-off read from the data, not from the text of the source: active = inhibition above about 30%; inactive = the rest.

SMILES	USP28 inh	USP17 inh	OTUD3 inh	USP30 inh
CCN(CC)C(=O)c1sc(NC(=O)/C=C/c2c(F)cccc2Cl)c(C#N)c1C	17	62*	23	-29
CCCCCCCCCCCC[C@@]1(C(=O)O)OC(=O)[C@@H](O)[C@@]1(O)C(=O)O	5	16	8	41*
CC(=O)N1CCN(c2oc(-c3ccc(COc4ccc(C)cc4)o3)nc2C#N)CC1	7	8	9	7
Cc1cnc(C(=O)N2CCC[C@@H]3NC(=O)c4ccccc4OCC/C=C/C[C@@H]32)cn1	45*	0	9	-15
COc1ccccc1NC(=O)c1cc(S(=O)(=O)N2CCCc3ccccc32)ccc1F	0	43*	10	11
COc1cc(Cl)ccc1Oc1ncnc2sc(C)c(C)c12	28	62*	2	46*
COc1ccc(C(C)=O)c2cc(C#N)oc12	-2	30*	0	2
CC(C)(C)c1ccc(S(=O)(=O)Nc2ccc(Cc3ccncc3)cc2)cc1	2	-5	-9	36*
CN1C(=O)COc2cc(-c3noc(C(=O)NCc4ccc(F)cc4)n3)ccc21	11	54*	29	76*
CC(C)c1ccc(NC(=O)c2cc3cccnc3n(C)c2=O)cc1	-6	0	0	-6
COc1cccc(C(=O)OCC(Cc2ccccc2)N2Cc3ccccc3C2=O)c1 (configuration not stated)	9	16	15	18
O=C(Nc1cc(F)c2nc(N3CCOCC3)ccc2c1)C1CCCCC1	-8	22	-4	-38
COc1cc2c(cc1OC)-c1cc(Oc3ccccc3C)nc(=O)n1CC2	-11	-5	-12	-65
CS(=O)(=O)N1CCC2(C/C=C/Cc3ccccc3OCC(=O)NC2)CC1	8	1	10	26
COc1ccc(C(=O)Nc2cccc(-c3csc(C)n3)c2)cc1OC	46*	-10	-16	-7
COc1ccc(Cn2c(=O)[nH]c3cc(C(=O)N4CCC(C(N)=O)(N5CCCCC5)CC4)ccc3c2=O)cc1	5	0	0	8
Cc1sc2ncnc(SCC(=O)c3cc(C)n(Cc4ccco4)c3C)c2c1C	19	39*	6	-142
Cc1cn2c(=O)cc(COC(=O)c3ccc(NC(=O)c4ccccc4)cc3)nc2s1	-8	39*	9	-41
O=C(NCc1ccco1)c1ccc(Oc2cc(Cl)cc(Cl)c2)o1	nt	37*	2	nt
O=C(CSc1nnnn1-c1ccccc1)Nc1ccccc1	15	51*	0	46*
O=C(NCCCN1CCc2ccccc2C1)c1cc2c(s1)CS(=O)(=O)C2	41*	62*	-16	-26
Cc1cccc(O)c1-c1nc2c(-c3nc4c(C(=O)O)cccc4o3)cccc2o1	17	47*	33*	-8
CN(Cc1ccccc1)S(=O)(=O)c1ccc(NC(=O)c2ccc(Cl)cc2)cc1	-4	15	-1	31*
COc1ccccc1NC(=O)COc1cc(CSc2ncccn2)ncc1OC	5	9	14	24
COc1cccc(CNS(=O)(=O)c2ccc3c(c2)c(=O)n(C)c(=O)n3C)c1	7	-1	2	6
SMILES	USP28 inh	USP17 inh	OTUD3 inh	USP30 inh
O=C(NCc1ccc2c(c1)OCO2)c1nnc(Cc2ccc(F)cc2)o1	5	56*	3	22
Cc1ccc(OCCNC(=O)c2nc(-n3cnnc3)ccc2Br)cc1C	-3	1	-11	-110
O=C1Nc2cc3c(cc2Sc2ccccc21)OCCO3	25	67*	6	60*
Oc1sc(C=Nc2ccc(Oc3ccccc3)cc2)c2ccccc12	-217	-140	-168	i
Cc1ccc(S(=O)(=O)NC2COc3ccccc3C2)cc1 (configuration not stated)	16	-4	4	22
COc1cc2ncc(C#N)c(N3CCC(C(=O)N4CCCCC4)CC3)c2cc1OC	-16	-16	-6	-4
Cc1ccccc1CNC(=O)c1nnc(C(=O)Nc2ccc(F)cc2)s1	19	11	16	39*
Cc1cccc(NC(=O)CN2C(=O)CC(c3ccccc3)S(=O)(=O)c3ccccc32)c1C (configuration not stated)	-13	51*	-7	-84
O=C(CC1C(=O)Nc2nc3ccccc3n21)Nc1cccc2ccccc12 (configuration not stated)	20	17	26	46*
Cc1nc(NC(=O)c2nnn(-c3ccc(F)cc3)n2)sc1C	6	40*	-2	-2
COc1cccc(NC(=O)N2CCCC2c2cc(C(C)C)no2)c1 (configuration not stated)	-9	nt	0	-2
O=[N+]([O-])c1c(Cl)cccc1-c1c[nH]cc1Cl	48*	8	5	3
COc1cccc(NC(=O)C2C3C=CC4(O3)C2C(=O)N(CCc2ccc(Cl)cc2)C4C(=O)NC2CCCCC2)c1 (configuration not stated)	13	6	9	7
O=C(NCC1CCCCC1)N1C[C@H]2C[C@H](C(=O)N3CCOCC3)[C@@H](C1)O2	12	6	18	28
CCN1CCN(c2ccc(-c3nc(-c4ccccc4)no3)cn2)CC1	11	12	7	13
O=C(O)CC1(CC(=O)NCc2ccc(C(F)(F)F)cc2)CCCCC1	12	16	10	32*
Cc1ccc(-c2csc(-n3ncc(C(=O)N4CCN(C(=O)Nc5cccc6ccccc56)C(C)C4)c3C(C)C)n2)cc1 (configuration not stated)	27	63*	8	-53
CC(=O)c1ccc(OCCCC(=O)Nc2nc3c(C)cccc3s2)cc1	14	36*	9	17
COc1ccccc1C(=O)Nc1nc2ccccc2n1CCOc1ccccc1	nt	-31	0	nt
CC(C)=CCOc1ccc(C[C@H]2NC(=O)[C@@H](C)NC(=O)[C@@H](Cc3ccc(O)cc3)NC(=O)CNC(=O)[C@H](C)NC(=O)[C@H](Cc3ccccc3)OC2=O)cc1	-3	13	0	5
CCN1C(=O)c2cccnc2Sc2cc(NC(=O)CCc3ccccc3OC)ccc21	-12	3	-20	-86
O=c1c(NCc2ccc(F)cc2)nccn1-c1ccc2c(c1)OCCO2	19	-2	2	3
COc1ccc(CCN2CC(C(=O)Nc3ccc4c(c3)OCO4)CC2=O)cc1OC (configuration not stated)	8	7	6	7
COc1ccc(OC)c(C(=O)Nc2ccc3c(c2)NC(=O)C(C)O3)c1 (configuration not stated)	0	0	-5	-1
